Experimental data: PubChem BioAssay AID1159580 (chemical genetic matrix, 2015)
The campaign covered roughly 5,500 compounds. About 2,000 (36%) were called active. Roughly 18% stayed inconclusive and do not appear here. Cut-off read from the data, not from the text of the source: active = normalized growth mostly below about 0.91 (no sharp cut-off); inconclusive = no clear call, values can overlap the other calls; inactive = mostly above about 0.92. This is one part of the list.

Experiment: chemical genetic growth profiling, strain panel (AID 1159580);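 note: tested at 20 µM; growth read once vehicle control cultures reached saturation at 30 °C; 1 = growth at the plate median or of vehicle wells; lower values mean less growth of the strain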
Conditions: S. cerevisiae deletion strains, growth OD

Measured: normalized growth

Nc1ccc(C(=O)O)c(O)c1 (tested in a mixture with another compound)
inactive: locus YBR021W, strain FUR4, stronger effect = lower value 1 | locus YBR229C, strain ROT2, stronger effect = lower value 0.988 | locus YCL029C, strain bik1, stronger effect = lower value 0.993 | locus YDL035C, strain GPR1, stronger effect = lower value 0.989 | locus YDL074C, strain BRE1, stronger effect = lower value 1.01 | locus YDL101C, strain DUN1, stronger effect = lower value 0.995 | locus YDL134C, strain PPH21, stronger effect = lower value 0.994 | locus YDL185W, strain tfp1, stronger effect = lower value 0.993 | locus YDL192W, strain arf1, stronger effect = lower value 0.988 | locus YDR101C, strain arx1, stronger effect = lower value 1.02 | locus YDR162C, strain NBP2, stronger effect = lower value 0.995 | locus YDR318W, strain mcm21, stronger effect = lower value 0.992 | locus YDR388W, stronger effect = lower value 0.981 | locus YDR502C, strain sam2, stronger effect = lower value 1.02 | locus YEL061C, strain CIN8, stronger effect = lower value 0.994 | locus YER110C, stronger effect = lower value 0.976 | locus YER155C, strain BEM2, stronger effect = lower value 0.999 | locus YER167W, strain BCK2, stronger effect = lower value 0.985 | locus YGL078C, strain dbp3, stronger effect = lower value 0.992 | locus YGL086W, strain mad1, stronger effect = lower value 1.03 | locus YGL248W, strain PDE1, stronger effect = lower value 0.994 | locus YGR135W, strain pre9, stronger effect = lower value 0.945 | locus YGR252W, strain gcn5, stronger effect = lower value 0.963 | locus YHR030C, strain SLT2, stronger effect = lower value 0.993 | locus YHR079C, strain IRE1 (second series), stronger effect = lower value 0.98 | locus YHR094C, strain hxt1, stronger effect = lower value 0.977 | locus YHR129C, strain ARP1, stronger effect = lower value 0.998 | locus YHR200W, strain rpn10, stronger effect = lower value 0.988 | locus YIL066C, strain RNR3, stronger effect = lower value 0.996 | locus YIL073C, strain SPO22, stronger effect = lower value 1.01 | locus YIL125W, strain kgd1, stronger effect = lower value 0.988 | locus YIR030C, strain dcg1, stronger effect = lower value 0.979 | locus YJL095W, strain BCK1, stronger effect = lower value 1.02 | locus YJL134W, strain LCB3, stronger effect = lower value 0.994 | locus YJL168C, strain set2, stronger effect = lower value 0.976 | locus YJL187C, strain SWE1 (second series), stronger effect = lower value 1.01 | locus YJR043C, strain POL32, stronger effect = lower value 0.981 | locus YJR075W, strain HOC1, stronger effect = lower value 0.988 | locus YKL009W, strain mrt4, stronger effect = lower value 1 | locus YKL068W, stronger effect = lower value 0.992 | locus YKL085W, strain MDH1 (second series), stronger effect = lower value 0.984 | locus YKL085W, strain MDH1, stronger effect = lower value 0.984 | locus YKL190W, strain CNB1, stronger effect = lower value 0.998 | locus YKR001C, strain vps1, stronger effect = lower value 0.998 | locus YLR039C, strain RIC1, stronger effect = lower value 1.06 | locus YLR058C, strain SHM2, stronger effect = lower value 0.989 | locus YLR102C, strain apc9, stronger effect = lower value 0.983 | locus YLR262C, strain YPT6, stronger effect = lower value 1.02 | locus YLR268W, strain sec22, stronger effect = lower value 0.992 | locus YLR330W, strain CHS5, stronger effect = lower value 0.994 | locus YLR342W, strain FKS1 (second series), stronger effect = lower value 0.968 | locus YLR371W, strain rom2, stronger effect = lower value 0.977 | locus YLR418C, strain cdc73, stronger effect = lower value 0.957 | locus YML016C, strain PPZ1, stronger effect = lower value 0.99 | locus YML032C, strain rad52, stronger effect = lower value 0.994 | locus YML124C, strain tub3, stronger effect = lower value 0.989 | locus YMR078C, strain ctf18, stronger effect = lower value 0.978 | locus YMR223W, strain ubp8, stronger effect = lower value 0.964 | locus YMR307W, strain GAS1, stronger effect = lower value 0.909 | locus YNL067W, strain RPL9B, stronger effect = lower value 1.02 | locus YNL128W, strain TEP1, stronger effect = lower value 0.995 | locus YNL153C, strain GIM3, stronger effect = lower value 1.04 | locus YNL233W, strain BNI4, stronger effect = lower value 1.01 | locus YNL250W, strain rad50, stronger effect = lower value 0.981 | locus YNL271C, strain bni1, stronger effect = lower value 0.991 | locus YNL298W, strain CLA4, stronger effect = lower value 0.983 | locus YNL307C, strain MCK1, stronger effect = lower value 0.981 | locus YNR052C, strain pop2, stronger effect = lower value 0.991 | locus YOL006C, strain TOP1, stronger effect = lower value 1.08 | locus YOL012C, strain htz1 0.929 | locus YOL147C, strain pex11, stronger effect = lower value 0.988 | locus YOR061W, strain CKA2, stronger effect = lower value 0.993 | locus YOR069W, strain VPS5, stronger effect = lower value 0.988 | locus YOR136W, strain idh2, stronger effect = lower value 0.987 | locus YOR144C, strain elg1, stronger effect = lower value 0.977 | locus YOR184W, strain ser1, stronger effect = lower value 0.971 | locus YOR316C, strain cot1, stronger effect = lower value 0.986 | locus YPR119W, strain clb2, stronger effect = lower value 0.984 | locus YPR141C, strain kar3, stronger effect = lower value 0.984 | locus YPR163C, strain tif3, stronger effect = lower value 0.979 | locus YPR167C, strain met16, stronger effect = lower value 0.981 | strain wtn01, stronger effect = lower value 1.01
